# Measurements from PubChem BioAssay AID1578 (Sanford-Burnham Center for Chemical Genomics, 2009).
# Values joined by “and” are separate entries in the source; they are usually repeats but may differ in a detail not shown here. Equal entries are not always repeated. The campaign covered roughly 290,000 compounds. About 3,000 (1%) were called active. Cut-off read from the data, not from the text of the source: active = inhibition mostly above about 36% (no sharp cut-off); inactive = mostly below about 34%. What follows is part of a selection rich in actives, with near analogues and random picks from the rest. The source holds several records for some structures; these can differ, active in one and inactive in another.
# Experiment: inhibition of NOD1-driven NF-kB reporter – cell-based, luminescence, uHTS, primary screen (AID 1578);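 note: HEK-293T reporter cells stimulated with the NOD1 agonist gamma-tri-DAP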
# Details: NOD1-driven NF-kB luciferase reporter cells, at 4 µM, stronger effect = higher value
row,SMILES,inhibition
1,CCOC(=O)c1c(-n2c(C)cc(C=C3C(=O)NC(=O)NC3=O)c2C)sc2c1CCCC2,1.7% (inactive)
2,CN1CCN(c2nc([N+](=O)[O-])nn2C)CC1,-15.4% (inactive)
3,Cn1cc(/C=C2\C(=O)NC(=O)N(c3ccccc3)C2=O)c2ccccc21,-3.2% (inactive)
4,CCOC(=O)CNC(=O)CNC(=O)C(Cc1ccc(N(CCCl)CCCl)cc1)NC(C)=O (configuration not stated),-43.1% (inactive)
5,Cc1cccnc1-n1c(-c2ccco2)nc2ccccc2c1=O,-8.5% (inactive)
6,CN(C)c1ccc(/C=C/C=C2/C(=O)NC(=O)N(c3ccccc3)C2=O)cc1,80.9% (active)
7,CC(=O)OC(C)(C)/C=C/C(=O)[C@](C)(O)[C@H]1[C@H](O)C[C@@]2(C)[C@@H]3CC=C4[C@H](C[C@H](O)C(=O)C4(C)C)[C@]3(C)C(=O)C[C@]12C,92.6% (active)
8,Cc1cc(C=C2C(=O)NC(=S)NC2=O)c(C)n1C1CCCC1,24.9% (inactive)
9,C[C@]12CC[C@H]3C(CCC4(O)CC(O)CC[C@]34C=O)C1=CC[C@H]2c1ccc(=O)oc1 (some centres not stated),60.3% (active)
10,CC(=O)[C@@]1(O)CC[C@H]2[C@@H]3CC=C4C[C@@H](O)CC[C@]4(C)[C@H]3CC[C@@]21C,-24.8% (inactive)
11,CC(C)[C@]12O[C@H]1[C@@H]1O[C@]13[C@]1(O[C@H]1C[C@H]1C4=C(CC[C@@]13C)C(=O)OC4)[C@@H]2O,107% (active)
12,CC(C)CN1CCN(Cc2ccc(C(F)(F)F)cc2)CC1CCO (configuration not stated),-10.4% (inactive)
13,COCCCN=Cc1c(O)[nH]c(=S)[nH]c1=O,-7.3% (inactive)
14,C=CCn1c(O)c(C(CC)=NCc2cc(OC)cc(OC)c2)c(=O)[nH]c1=O,0.2% (inactive)
15,Cc1cc(C)cc(N2C(=O)NC(=O)/C(=C\C=C\c3ccco3)C2=O)c1,67.1% (inactive)
16,Cc1cccn2c(NCC3CCCO3)c(C(C)C)nc12 (configuration not stated),2.9% (inactive)
17,COC(=O)C1=Nc2ccccc2/C1=C\c1c(O)n(-c2ccc(OC)cc2)c(=O)[nH]c1=O,9.9% (inactive)
18,CC[C@@]1(O)C(=O)OCc2c1cc1n(c2=O)Cc2cc3c(NC(=O)CN)cccc3nc2-1,7.7% (inactive)
19,CC1CCC(C(C)C)C(OC(=O)Cn2c(COc3ccccc3)[n+](C)c3ccccc32)C1 (configuration not stated),-12.8% (inactive)

row,SMILES,inhibition
1,Cc1nc2cc(C(F)(F)F)ccc2n1C1CCN(Cc2nnnn2CCc2ccccc2)CC1,-27.2% (inactive)
2,CC(=NCCCN1CCOCC1)c1c(O)n(-c2ccccc2C)c(=O)[nH]c1=O,-51.5% (inactive)
3,O=P(O)(O)C#Cc1ccccc1,-12.9% (inactive)
4,CC(=O)Nc1ccc(CC(=O)N2CCN(Cc3ccccc3)CC2)cc1,25.2% (inactive)
5,Cc1cccc(CN2CCCN(Cc3ccc(Cl)cc3)S2(=O)=O)c1,2.2% (inactive)
6,COc1cc(C=C2C(=O)NC(=O)NC2=O)ccc1OCc1ccc([N+](=O)[O-])cc1,-52% (inactive)
7,CCOC(=O)C1=C(N)OC2=C(C(=O)CCC2)C12C(=O)N(C)c1ccccc12 (configuration not stated),-7.5% (inactive)
8,O=S(=O)(c1ccc(Cl)cc1)N1CN2CCN(C2)C1,-10.2% (inactive)
9,CCCCn1c(O)c(/C=C2/C=CC=N2)c(=O)[nH]c1=O,-7.3% (inactive)
10,CCOP(=O)(OCC)c1cc(C)c(O)c(C(C)(C)C)c1,-1.1% (inactive)
11,Cc1nn(-c2ccccc2)c2c1CC1(C(=O)N(C)C(=O)N(C)C1=O)C1CCCCN21 (configuration not stated),-10.6% (inactive)
12,CN(C)CC1Oc2ccccc2OC1(O)c1ccccc1 (configuration not stated),56.4% (active)
13,CC(C)c1ccc(NC(=O)CCNC(=O)N2C[C@H]3C[C@@H](C2)c2cccc(=O)n2C3)cc1,-6.2% (inactive)
14,COc1ccc(Cl)cc1C(=O)C1CCCN(Cc2cnc(C)s2)C1 (configuration not stated),-27.2% (inactive)
15,CCOC(=O)CNC(=S)N1CC2C[C@@H](C1)Cn1c2cccc1=O,0.7% (inactive)
16,CC(C)(C)NC(=S)/N=C(\N)N[N+](=O)[O-],-21.7% (inactive)
17,Cn1c(O)c(C=Nc2ccccc2-c2ccccc2)c(=O)n(C)c1=O,-12.2% (inactive)
18,CCN1C(=O)C(=C/C=C/c2ccco2)C(=O)N(CC)C1=S,-25.5% (inactive)
19,O=c1[nH]c(=S)n(Cc2ccc(F)cc2)c(O)c1C=NCCCn1ccnc1,-9.5% (inactive)

row,SMILES,inhibition
1,Cc1[nH]c2ccccc2c1C(=O)C(=O)N1CCC2(CC1)OCCO2,-23.7% (inactive)
2,Cc1nc2cc(C(F)(F)F)ccc2n1C1CCN(Cc2nnnn2Cc2cccs2)CC1,-21.1% (inactive)
3,c1cncc(C2Nc3cccc4cccc(c34)N2)c1,54.6% (active) and -3.4% (inactive)
4,O=C(Cc1ccccc1)Oc1cccc(-n2cnnn2)c1,-14.2% (inactive)
5,O=C1NC(=O)N(Cc2ccccc2)C(=O)/C1=C\c1ccco1,-5.6% (inactive)
6,CCN(CC)S(=O)(=O)c1ccc(NN=C(C#N)C#N)cc1,9.7% (inactive)
7,Cc1csc(=N)n1Cc1ccccc1,-19.9% (inactive)
8,O=Cc1cn(Cc2c(F)cccc2Cl)c2ccccc12,66% (active)
9,C[C@@H]1C[C@H]2OC(=O)C3(CO3)[C@H]2[C@H](O)[C@]2(C)C(=O)C3OC3[C@@H]12 (some centres not stated),65.6% (active)
10,CCN(CC)S(=O)(=O)c1ccc(C(=O)NC2CN3CCC2CC3)cc1 (configuration not stated),7.1% (inactive)
11,CC(=O)N1N=C2C3CCN(CC3)C2C1c1ccc(C)cc1 (configuration not stated),-23.8% (inactive)
12,Cc1cc(C=C2C(=O)NC(=O)NC2=O)c(C)n1-c1ccc2c(c1)OCO2,55.3% (inactive)
13,COC(=O)C[C@]1(C(=O)OC)CN(C#N)N(c2ccc(Cl)cc2)C12c1ccccc1-c1ccccc12,91.6% (active)
14,CC1=CC2/C=C(\C)CCC(O)C(O)/C=C/C(=O)C23C(=O)NC(CC(C)C)C3C1C (configuration not stated),90.7% (active)
15,O=c1[nH]c(=O)n(Cc2ccccc2Cl)c(O)c1/C=C1/C=CC=N1,47.1% (active)
16,CN1CCN(Cc2cc(C(C)(C)C)c(O)c(C(C)(C)C)c2)CC1,16.1% (inactive)
17,N#CC(C#N)=NNc1ccc(S(N)(=O)=O)cc1,-10.8% (inactive)
18,C/C(=N\N1CCCCCC1)c1c(O)n(C)c(=O)n(C)c1=O,-4.6% (inactive)
19,COC(=O)[C@@H]1[C@@H](C(=O)OC)C2(c3ccccc3-c3ccccc32)N(c2ccc(Cl)cc2)N1C#N,-7.2% (inactive)
